KDM5B inhibitor: inhibitors of human KDM5B histone demethylase | KDM5B demethylase, FDH-coupled NADH fluorescence (FDH is formaldehyde dehydrogenase) | Potency, µM (highest dose often 57.7 µM), usual class: inhibitors | 220,000 tested, 2.6% active | AID 1347165; active = well fitted inhibition curve with a large enough effect; note: 0% is about no effect; nearly all actives have a fitted effect of over 70% in size
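Coupled FDH/NAD⁺ fluorescence readout. KDM5BΔAP 200 nM final; compound titration, 10 min RT preincubation; substrate mix 12.5 µM H3K4me3, 25 µM 2-OG, 50 µM Fe(II), 100 µM ascorbate, 0.25 mM NAD⁺, 0.25 U/mL FDH; ΔRFU over 30 min.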
Starred values were filed as active, the others as inactive; i = inactive. This is one part of a sample in which hits are shown more often than they occur. Potency is the fitted concentration of half-maximal effect.

SMILES | KDM5B inhibitor
CN(C)C(=O)c1ccc2c(c1)NC(C)(COc1ccc3[nH]ccc3c1)CO2 (centres undefined) | i
O=C(O)c1ccc(S(=O)(=O)NCc2ccco2)cc1 | i
O=C(c1nc(-c2cc(Cl)cc(Cl)c2)c2ccccn12)N1CCCC1 | 28µM*
CCc1noc(-c2ccn3c(CNC(=O)c4cc(Cl)ccc4OC)nnc3c2)n1 | i
CN(CCSc1ccc(Cl)cc1)Cc1nc2ccccc2c(=O)[nH]1 | i
COc1ccc2c(C)c(-c3nc(C4CCOC4)no3)oc2c1 (centres undefined) | 32µM*
CC(C)(C)c1ccc(NC(=O)CSc2nc3ccccc3o2)cc1 | i
Cc1onc(-c2c(F)cccc2Cl)c1C(=O)Nc1sc(C)c(C)c1C(N)=O | i
CCC(C(=O)N1CCN(Cc2ccc(C)c(C)c2)C(=O)C1)n1cccn1 (centres undefined) | i
CC(C)(C)c1ccc(OCc2nn3c(CN4CCOCC4)nnc3s2)cc1 | i
CCOC(=O)CCCNC(=S)Nc1c(C)cccc1C | i
CCCCNC(=O)c1cc2cc(Cl)ccc2[nH]1 | i
CCOc1cccc(NC(=O)c2ccccc2)c1 | i
O=C1NCCCCCCN(C(=O)C2CC2)[C@H]2C[C@H](C(=O)N3CCc4ccccc4C3)C[C@@H]12 | i
Cc1cc(=O)[nH]c(NCCNC(=O)[C@H]2CCC[C@@H](O)C2)n1 | i
CC(=O)Nc1ccc(-c2csc(NC3CC3)n2)cc1 | i
O=C(CN1CC2CC(C1)[C@H]1CCCC(=O)N1C2)NCCN1CCCCC1 (some centres undefined) | i
COc1cc(C)c(S(=O)(=O)N2CCN(c3ccccc3)CC2)cc1C | i
Cc1cccc(-c2nc3cnccn3c2NCCC(=O)NCc2ccc(F)c(Cl)c2)c1 | 28µM*
COc1ccc(CC(=O)N2CCC3(CC2)CC(N[S+](C)(=O)[O-])c2ccccc23)cc1 (centres undefined) | i
CN1CCN(c2oc(-c3ccccc3F)nc2S(=O)(=O)c2ccc3c(c2)OCCO3)CC1 | i
Cc1ccc(NC(=O)CN2N=C(c3ccccc3F)c3cc(Cl)ccc3S2(=O)=O)c(C)c1 | i
CCn1c(C)cc(C(=O)COC(=O)c2c(C)nn(Cc3ccc(C)cc3)c2Cl)c1C | i
COc1ccc(-c2noc([C@@H]3Cc4nc[nH]c4CN3C(=O)CSCC(=O)O)n2)cc1 | i
O=C(CSc1nnc(-c2ccccc2F)n1C1CC1)c1cc2ccccc2o1 | i
SMILES | KDM5B inhibitor
FC(F)(F)c1cccc(/C=C/c2nc3c(ccc4ccccc43)s2)c1 | i
CCCc1cc(=O)[nH]c(Nc2nc(C)c3ccc(C)cc3n2)n1 | i
Cc1ccc(OCCSc2nnc(COc3ccc(Cl)cc3)n2C)cc1 | i
Clc1cnccc1CN1CC(CNc2ccccc2)C2(C1)CN(c1ccccc1)C2 (centres undefined) | i
CCCCNc1nc(-c2cccc(OC)c2O)nc2ccccc12 | i
CC(=O)N[C@@H]1CN(Cc2cc(=O)n3[nH]cnc3n2)C[C@H]1c1ccc(C)o1 | 22µM*
CC(=O)NC12CC3CC(C1)CC(C(=O)NC1CCSCC1)(C3)C2 | i
O=C(NCc1ccc(F)cc1)c1nc(-c2cccc(C(F)(F)F)c2)c2cnccn12 | 28µM*
COCCNc1nc2cc(C(=O)N3CC[C@H](CO)[C@@H](O)C3)ccc2n1C | 28µM*
Cc1ccccc1C(=O)N1CCC2(CCN(Cc3cnc[nH]3)CC2)C(CO)C1 (centres undefined) | i
CC(C)c1nc2ccccc2n1CCNC(=O)CC[C@H]1NC(=O)c2ccccc2NC1=O | i
c1ccc(OCc2nnc3sc(-c4ccccc4)nn23)cc1 | i
COc1ccccc1CN(C)C(=O)Cc1c(C)nc2ccccc2c1C | i
Cc1cc(C(=O)NCC(F)(F)F)c2c(C3CCCN3)noc2n1 (centres undefined) | 50µM*
O=C(CC1C(=O)NCCN1Cc1ccc(-c2ccccc2)cc1)NCc1ccco1 (centres undefined) | 25µM*
O=C(c1ccc2c(c1)OCO2)N1CCN(c2nnc3ccccn23)CC1 | 25µM*
Clc1ccc(-c2nn3c(-c4ccc5ccccc5n4)nnc3s2)cc1 | i
C[C@]1(CO)[C@H]2Cc3sc(NC(=O)c4ccc(F)cc4)nc3[C@@H](CC(=O)NCc3cccnc3)[C@]2(C)CC[C@H]1O | i
COc1cc(/C=C(/C#N)C(=O)C(C)(C)C)cc(Cl)c1OC | i
Nc1nc2c(c(C(=O)N[C@H](c3ccccn3)C3CC(O)C3)n1)CCCC2 (some centres undefined) | 28µM*
Cc1c(C(=O)Nc2cc(F)ccc2F)sc2nc(-c3ccccc3)cn12 | i
CCn1ccnc1CN(C)c1cc(C2CC(N)C2)nc(COC)n1 (centres undefined) | i
CCCc1noc(-c2cccn3c(CNC(=O)c4ccccc4Cl)nnc23)n1 | 28µM*
CN1CCC(Oc2nccnc2N2CCOCC2)C1 (centres undefined) | i
CCN(CC)S(=O)(=O)c1ccc(Cl)c(NC(=O)CSc2nnc(C3CC3)n2C2CC2)c1 | i
SMILES | KDM5B inhibitor
COc1cc(OC)cc(-c2nc(-c3nnn4c3COC(c3ccc(Cl)cc3)C4)no2)c1 (centres undefined) | i
CCn1ccc2c(CN3CCC4(CCCN(CCOC)C4=O)C3)cccc21 (centres undefined) | 28µM*
CCN(CC)C(=O)Cn1c(=O)c2c(ncn2Cc2ccco2)n(Cc2ccccc2)c1=O | i
COc1ccc(CNC(=O)c2cc(Cl)ccc2O)cc1OC | i
COc1ccc(CCC(=O)Nc2ccc3c(N4CCOCC4)ncnc3c2)cc1 | i
CN1C[C@@H](NC(=O)c2ccc3c(c2)OCO3)C[C@H]1c1nc(-c2ccc(Cl)cc2)no1 | 32µM*
O=Cc1ccc(CN2CCSCC2)o1 | i
Cc1sc2nc(C(C)Sc3nnnn3C3CC3)[nH]c(=O)c2c1C (centres undefined) | i
CCN1CC(CN(C)Cc2cn(-c3ccccc3C)nc2-c2ccc(OC)c(F)c2)CC1=O (centres undefined) | i
CC(=O)c1ccc(NC(=O)CSc2nc(C)c(C)o2)cc1 | i
Cc1ccc(C(=O)Nc2ccc3oc(-c4ccc(F)cc4)nc3c2)cc1 | i
COc1ccc(-c2ccc3nnc(CNC(=O)c4cc(Cl)ccc4OC)n3n2)cc1 | i
CN(CC(=O)NC1(C)CCS(=O)(=O)C1)Cc1cccc(Cl)c1Cl (centres undefined) | i
CCCOc1cccc(C(=O)N2CCN(C(=O)C3CCCO3)CC2)c1 (centres undefined) | i
CC1(CCCCc2ccccc2)COc2ccc(C(=O)NCc3cnccn3)cc2N1 (centres undefined) | i
COc1ccc(-c2onc(C)c2C(=O)NCCSCc2ccco2)cc1 | 22µM*
Cc1cc(N2CCOCC2)nc(Nc2ccc(NC(=O)Nc3cccc(Cl)c3)cc2)n1 | i
COc1cccc(Nc2nc(-c3ccc(CNC(C)=O)s3)cs2)c1 | i
O=C(N1CCC(Cc2nc(C3CC3)n[nH]2)CC1)C1(c2ccccc2)CC1 | 18µM*
Cc1ccc(C)c(S(=O)(=O)N2CCN(C(=O)CCc3ncc(-c4ccc(F)cc4)o3)CC2)c1 | i
Cn1cc(-c2cccnc2)c2nc(COc3ccccc3)cn2c1=O | i
CCOCC(=O)N1CCC2(CC1)NCCc1c2[nH]c2ccc(OC)cc12 | 16µM*
Cc1nn(-c2ccc(Cl)nn2)c2c1C(c1ccc(OCC(N)=O)cc1)CC(=O)N2 (centres undefined) | i
Cc1ccc(S(=O)(=O)N2CCN(C(=O)NCC3CN(CC(C)C)CCO3)CC2)cc1 (centres undefined) | i

Screens from PubChem.
